Measured values: PubChem BioAssay
Records with an inconclusive call do not appear. Active and inactive are the calls of the source.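 Rule for the calls, unless noted: active = percent response above a set limit, the screen-wide mean plus 3 SD (cut at about 130% in these data); inactive = the rest.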

Key:
[1] = rapamycin-like changes in RPL19A-GFP expression – cell-based, S. cerevisiae, multiplex flow cytometry, primary screen (AID 1862; in the data active = percent of DMSO control GFP below about 86%;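 note: lower values mimic rapamycin by blocking the RPL19A rise seen in DMSO cells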); settings: S. cerevisiae RPL19A-GFP strain, flow cytometry fluorescence, 3 h; at 10 µM; stronger effect = lower value
[2] = TOR pathway GLN3 branch reporter MEP2-GFP changes – S. cerevisiae, multiplex flow cytometry, primary screen (AID 1867;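 active = GFP response, as percent of the DMSO control, above the screen-wide mean plus 3 SD, about 139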;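 note: median GFP channel fluorescence of barcode-gated MEP2-GFP cells measured by flow cytometry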); settings: S. cerevisiae MEP2-GFP strain, 3 h, at 10 µM, stronger effect = higher value, 100% means same as DMSO wells
[3] = TOR pathway RTG branch CIT2 reporter changes – S. cerevisiae, GFP fusion, multiplex flow cytometry, primary screen (AID 1870);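 note: barcoded CIT2-GFP strain pooled with four other GFP strains with rapamycin as positive control; median GFP fluorescence per well over plate mean of DMSO wells so 100% = DMSO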; settings: S. cerevisiae CIT2-GFP expression, 3 h, at 10 µM, stronger effect = higher value
[4] = TOR pathway LAP4-GFP level changes – S. cerevisiae, multiplex flow cytometry, primary screen (AID 1873;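 active = GFP signal, as percent of the solvent control, above the screen mean plus 3 SD, about 149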); settings: S. cerevisiae LAP4-GFP expression, 3 h, at 10 µM, stronger effect = higher value
[5] = yeast AGP1-GFP level changes, GLN3 branch – cell-based, multiplex flow cytometry, S. cerevisiae, primary screen (AID 1887;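 active = GFP signal above the screen-wide mean plus 3 SD, that is over about 124.5% of the solvent control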;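 note: AGP1-GFP fusion strain of S. cerevisiae within a five-strain barcoded multiplex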); settings: 3 h, at 10 µM, stronger effect = higher value
[6] = reduced mouse 2C T cell binding to pMHC/ICAM-1 vesicles – MLPCN validation set, flow cytometry, LFA-1/ICAM-1 modulator project, pilot screen (AID 2523;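 active = response below a set limit, under 55% cells CD8-positive and vesicle-bound, and CD8 cells' 90th-percentile brightness under 279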;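 for vesicle binding response: mean PE anti-B7-1 fluorescence of CD8+ cells relative to row control; 100% = QL9-loaded vesicles with DMSO vehicle in the same plate row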); settings: 2C mouse CD8+ T cells, at 7 µM, stronger effect = lower value; double positive events: measured here: CD8+/vesicle+ event percentage
[7] = target: Integrin beta-1 (Homo sapiens) + Integrin alpha-4 (Homo sapiens) (UniProt P13612+P05556); experiment: alpha4beta1 integrin LIBS antibody binding reduction – U937 cells, HUTS-21 mAb, flow cytometry, validation set, VLA-4 allosteric modulator project, pilot screen (AID 2674;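 active = inhibition above 50%, about 3 SD of the validation set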;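 note: antibody binding induced by the VLA-4 ligand LDV present at three times its Kd; 0% = LDV ligand with antibody and no compound and 100% = antibody without LDV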); settings: HUTS-21 LIBS mAb binding, at 6.7 µM, stronger effect = higher value, binding induced by LDV ligand
[8] = calorie-restriction mimetic ROS inhibitors, yeast – validation compound set, pilot screen (AID 2706;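 active = superoxide response below 65% of plate, a cut near 3 SD across the whole screen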;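 note: yeast exposed to compound for one week at 30 degrees C before staining; 100% = mean of all compound wells on the same plate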); settings: S. cerevisiae aging, superoxide DHE fluorescence; at 10 µM; stronger effect = lower value
[9] = target: Beta-adrenergic receptor kinase 1 (Homo sapiens) (UniProt P25098); experiment: GRK2 binders displacing RNA aptamer, biochemical, validation, human GRK2, bead flow cytometry (AID 488806;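 active = aptamer binding inhibition above 30%, about 3 SD of noise from non-fluorescent compounds; inactive = inhibition at or below 30%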); settings: bead-bound GRK2, FAM-aptamer displacement, at 10 µM, stronger effect = higher value
[10] = target: Beta-2 adrenergic receptor (Homo sapiens) (UniProt P07550); experiment: agonist-induced loss of surface beta2AR – cell-based, FAP fluorogen, flow cytometry, validation set, pilot screen (AID 504459;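 active = percent response above 42, roughly 3 SD of non-fluorescent test compounds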;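 note: agonist-driven loss of surface beta2AR via internalization measured by FAP dye flow cytometry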); settings: Am2.2-beta2AR cells, at 10 µM, stronger effect = higher value
[11] = target: AP-2 complex subunit beta (Homo sapiens) (UniProt P63010); experiment: beta-arrestin/AP2 interaction blockers – biochemical, validation set, GST-AP2 beads, flow cytometry, pilot screen (AID 504541;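 active = inhibition above 54%, about 3 SD of non-fluorescent compounds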;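 note: AP2 carries R879A mutation and is captured from E. coli lysate; bead-bound FITC arrestin peptide fluorescence measuring arrestin peptide binding to AP2; 0% = DMSO wells and 100% = excess unlabeled arrestin peptide control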); settings: FITC arrestin peptide, at 10 µM, stronger effect = higher value, AP2 beta2 appendage fragment, R879A mutant
[12] = cytosolic pH regulators acting via V-ATPase – S. cerevisiae, pHLuorin, HTS validation (AID 504600; in the data active = response above about 15%;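 note: plate controls were DMSO for no effect and reference compound for full effect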); settings: V-ATPase proton transport, at 10 µM, stronger effect = higher value
[13] = system: anti-desmoglein-3 scFv antibody binding to human DSG3; experiment: blockers of pathogenic pemphigus antibody–desmoglein-3 binding – biochemical, validation compound set, bead-based, flow cytometry, pilot screen (AID 588368;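 active = binding below the plate cutoff, the plate median minus 3 SD, with a reading above zero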;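 note: signal is the median channel fluorescence of bead-bound GFP antibody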); settings: Protein G beads, DSG3-Fc, scFv-GFP binding, at 10 µM, stronger effect = lower value
[14] = Nile Red efflux blockade in pump-expressing yeast – validation compound set, multiplex, phenotypic, pilot screen (AID 588506;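 active = efflux inhibition above 0.42, the validation set average plus 4 SD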;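 note: Nile Red retained in cells so higher fluorescence means more efflux inhibition; 0 = negative control wells and 1 = enniatin B 25 µM full block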); settings: S. cerevisiae pump-expressing triplex, Nile Red efflux flow cytometry; at 10 µM; stronger effect = higher value; the pumps come from Candida albicans
[15] = target: ATP-binding cassette sub-family B member 6 (Homo sapiens) (UniProt Q9NP58); experiment: blockers of ABCB6-driven porphyrin uptake – K562-ABCB6 cells, flow cytometry, validation set, pilot screen (AID 588550;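 active = inhibition above the screen-wide mean plus 3 SD, about 51%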;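 note: 0% = DMSO wells and 100% = benzethonium chloride 70 µM positive control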); settings: K562-ABCB6 porphyrin accumulation, 1 h, at 10 µM, stronger effect = higher value
[16] = AML differentiation inducers, ER-HoxA9 marrow cells – cell-based, GFP/MAC1 double positive, flow cytometry, validation set, primary screen (AID 588685;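 active = differentiation response of at least 50%, scaled between solvent and reference control, from cells with both markers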;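 note: compound exposure lasts four days before antibody staining and flow analysis; 0% = DMSO wells and 100% = 5 µM fulvestrant positive control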); settings: stronger effect = higher value, normalized: vehicle 0, fulvestrant 100

ATP-binding cassette sub-family B member 6 (Homo sapiens), sequence (Q9NP58 whole entry, looked up): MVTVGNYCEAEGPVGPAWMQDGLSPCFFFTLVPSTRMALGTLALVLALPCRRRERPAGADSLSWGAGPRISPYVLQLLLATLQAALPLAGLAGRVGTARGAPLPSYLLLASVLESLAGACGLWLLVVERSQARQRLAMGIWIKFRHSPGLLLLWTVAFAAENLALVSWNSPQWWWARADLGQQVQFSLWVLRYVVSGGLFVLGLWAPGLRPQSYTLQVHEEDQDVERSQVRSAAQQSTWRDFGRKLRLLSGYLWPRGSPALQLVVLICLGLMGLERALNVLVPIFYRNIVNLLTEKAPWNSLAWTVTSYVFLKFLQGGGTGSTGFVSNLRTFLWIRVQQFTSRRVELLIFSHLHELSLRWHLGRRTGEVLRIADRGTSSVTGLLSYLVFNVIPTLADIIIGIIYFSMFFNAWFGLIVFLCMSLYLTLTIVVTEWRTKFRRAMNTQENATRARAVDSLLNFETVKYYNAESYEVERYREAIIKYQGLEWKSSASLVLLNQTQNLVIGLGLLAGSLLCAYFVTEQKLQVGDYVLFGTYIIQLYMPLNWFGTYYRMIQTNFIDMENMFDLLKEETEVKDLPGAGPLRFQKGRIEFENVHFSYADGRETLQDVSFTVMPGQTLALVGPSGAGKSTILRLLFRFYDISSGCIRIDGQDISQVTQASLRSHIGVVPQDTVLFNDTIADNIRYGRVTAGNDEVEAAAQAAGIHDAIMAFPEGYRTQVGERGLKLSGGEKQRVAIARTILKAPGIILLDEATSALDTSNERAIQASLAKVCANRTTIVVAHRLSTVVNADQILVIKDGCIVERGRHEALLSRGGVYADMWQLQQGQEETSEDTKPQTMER
Beta-2 adrenergic receptor (Homo sapiens), sequence (P07550 whole entry, looked up): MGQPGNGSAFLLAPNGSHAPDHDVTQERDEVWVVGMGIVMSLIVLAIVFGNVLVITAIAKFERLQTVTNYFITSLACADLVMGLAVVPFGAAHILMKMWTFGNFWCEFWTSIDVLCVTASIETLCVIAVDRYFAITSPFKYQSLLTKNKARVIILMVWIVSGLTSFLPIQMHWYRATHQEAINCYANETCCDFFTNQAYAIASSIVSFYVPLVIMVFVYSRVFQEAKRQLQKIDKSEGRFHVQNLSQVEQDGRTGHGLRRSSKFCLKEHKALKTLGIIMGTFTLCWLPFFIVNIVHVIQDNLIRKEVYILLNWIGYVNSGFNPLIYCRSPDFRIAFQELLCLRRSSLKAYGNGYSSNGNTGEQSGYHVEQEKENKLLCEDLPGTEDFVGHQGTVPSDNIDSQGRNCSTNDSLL
Beta-adrenergic receptor kinase 1 (Homo sapiens), sequence (P25098 whole entry, looked up): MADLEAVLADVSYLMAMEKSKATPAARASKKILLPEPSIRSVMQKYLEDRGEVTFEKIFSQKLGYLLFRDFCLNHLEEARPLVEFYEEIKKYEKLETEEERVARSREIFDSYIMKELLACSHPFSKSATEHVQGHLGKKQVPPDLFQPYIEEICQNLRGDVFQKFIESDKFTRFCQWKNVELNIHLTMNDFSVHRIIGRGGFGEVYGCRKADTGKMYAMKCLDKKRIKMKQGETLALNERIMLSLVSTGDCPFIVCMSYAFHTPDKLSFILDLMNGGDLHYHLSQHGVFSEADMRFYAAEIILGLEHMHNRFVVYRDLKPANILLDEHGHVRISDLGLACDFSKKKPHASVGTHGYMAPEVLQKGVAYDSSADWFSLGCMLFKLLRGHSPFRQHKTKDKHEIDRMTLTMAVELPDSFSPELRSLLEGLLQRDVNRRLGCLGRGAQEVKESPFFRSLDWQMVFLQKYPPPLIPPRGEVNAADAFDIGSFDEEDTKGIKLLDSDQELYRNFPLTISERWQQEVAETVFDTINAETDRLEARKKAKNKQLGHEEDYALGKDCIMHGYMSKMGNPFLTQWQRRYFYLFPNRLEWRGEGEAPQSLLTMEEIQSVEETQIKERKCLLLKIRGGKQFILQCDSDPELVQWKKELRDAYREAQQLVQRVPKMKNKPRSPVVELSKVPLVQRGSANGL
AP-2 complex subunit beta (Homo sapiens), sequence (P63010 whole entry, looked up, the tested form may be a part, one chain of several): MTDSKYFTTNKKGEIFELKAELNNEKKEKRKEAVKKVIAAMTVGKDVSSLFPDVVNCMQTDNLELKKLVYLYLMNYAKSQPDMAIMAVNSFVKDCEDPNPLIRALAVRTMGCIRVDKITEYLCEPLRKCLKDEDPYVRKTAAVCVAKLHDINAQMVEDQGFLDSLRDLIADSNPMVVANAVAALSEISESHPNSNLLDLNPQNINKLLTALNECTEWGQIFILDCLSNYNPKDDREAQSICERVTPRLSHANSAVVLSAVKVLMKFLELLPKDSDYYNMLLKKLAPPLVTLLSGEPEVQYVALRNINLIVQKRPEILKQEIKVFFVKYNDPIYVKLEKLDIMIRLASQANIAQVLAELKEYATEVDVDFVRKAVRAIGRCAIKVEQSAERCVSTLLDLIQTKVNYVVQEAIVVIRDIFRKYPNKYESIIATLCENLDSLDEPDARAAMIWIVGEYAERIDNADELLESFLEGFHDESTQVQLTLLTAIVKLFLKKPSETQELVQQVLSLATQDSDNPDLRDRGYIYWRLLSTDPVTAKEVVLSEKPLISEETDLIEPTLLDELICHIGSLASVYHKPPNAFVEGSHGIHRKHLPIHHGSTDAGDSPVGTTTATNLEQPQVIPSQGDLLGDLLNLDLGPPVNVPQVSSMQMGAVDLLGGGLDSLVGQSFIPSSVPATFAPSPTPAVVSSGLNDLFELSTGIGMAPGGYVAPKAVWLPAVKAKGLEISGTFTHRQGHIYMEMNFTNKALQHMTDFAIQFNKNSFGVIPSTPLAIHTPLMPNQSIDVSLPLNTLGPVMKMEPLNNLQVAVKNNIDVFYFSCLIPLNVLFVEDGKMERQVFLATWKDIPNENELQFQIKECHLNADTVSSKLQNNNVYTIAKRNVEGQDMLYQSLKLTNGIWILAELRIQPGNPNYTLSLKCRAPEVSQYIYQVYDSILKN
Integrin beta-1 (Homo sapiens) + Integrin alpha-4 (Homo sapiens), sequence (P05556 whole entry, looked up): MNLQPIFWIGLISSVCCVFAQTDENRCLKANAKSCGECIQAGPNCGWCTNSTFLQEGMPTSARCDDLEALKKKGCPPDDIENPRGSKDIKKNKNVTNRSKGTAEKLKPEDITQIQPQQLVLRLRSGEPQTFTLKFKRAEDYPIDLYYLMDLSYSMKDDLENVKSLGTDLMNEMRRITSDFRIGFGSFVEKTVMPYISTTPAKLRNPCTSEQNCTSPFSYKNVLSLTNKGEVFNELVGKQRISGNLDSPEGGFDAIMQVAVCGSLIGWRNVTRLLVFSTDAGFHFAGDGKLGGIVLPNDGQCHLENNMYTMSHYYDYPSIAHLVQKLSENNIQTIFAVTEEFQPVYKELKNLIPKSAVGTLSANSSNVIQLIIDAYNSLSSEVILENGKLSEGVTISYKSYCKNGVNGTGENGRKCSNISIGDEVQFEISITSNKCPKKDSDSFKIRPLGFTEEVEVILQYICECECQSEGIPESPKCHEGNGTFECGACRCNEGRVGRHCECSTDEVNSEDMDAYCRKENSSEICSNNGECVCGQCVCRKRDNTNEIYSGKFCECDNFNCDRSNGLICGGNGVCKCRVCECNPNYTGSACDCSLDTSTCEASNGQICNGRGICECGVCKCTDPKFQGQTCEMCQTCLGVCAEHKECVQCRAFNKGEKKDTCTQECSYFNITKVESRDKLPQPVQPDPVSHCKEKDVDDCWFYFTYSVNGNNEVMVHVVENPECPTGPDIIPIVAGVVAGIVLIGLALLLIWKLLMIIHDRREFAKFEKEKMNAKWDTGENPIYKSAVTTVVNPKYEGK
Integrin beta-1 (Homo sapiens) + Integrin alpha-4 (Homo sapiens), sequence (P13612 whole entry, looked up): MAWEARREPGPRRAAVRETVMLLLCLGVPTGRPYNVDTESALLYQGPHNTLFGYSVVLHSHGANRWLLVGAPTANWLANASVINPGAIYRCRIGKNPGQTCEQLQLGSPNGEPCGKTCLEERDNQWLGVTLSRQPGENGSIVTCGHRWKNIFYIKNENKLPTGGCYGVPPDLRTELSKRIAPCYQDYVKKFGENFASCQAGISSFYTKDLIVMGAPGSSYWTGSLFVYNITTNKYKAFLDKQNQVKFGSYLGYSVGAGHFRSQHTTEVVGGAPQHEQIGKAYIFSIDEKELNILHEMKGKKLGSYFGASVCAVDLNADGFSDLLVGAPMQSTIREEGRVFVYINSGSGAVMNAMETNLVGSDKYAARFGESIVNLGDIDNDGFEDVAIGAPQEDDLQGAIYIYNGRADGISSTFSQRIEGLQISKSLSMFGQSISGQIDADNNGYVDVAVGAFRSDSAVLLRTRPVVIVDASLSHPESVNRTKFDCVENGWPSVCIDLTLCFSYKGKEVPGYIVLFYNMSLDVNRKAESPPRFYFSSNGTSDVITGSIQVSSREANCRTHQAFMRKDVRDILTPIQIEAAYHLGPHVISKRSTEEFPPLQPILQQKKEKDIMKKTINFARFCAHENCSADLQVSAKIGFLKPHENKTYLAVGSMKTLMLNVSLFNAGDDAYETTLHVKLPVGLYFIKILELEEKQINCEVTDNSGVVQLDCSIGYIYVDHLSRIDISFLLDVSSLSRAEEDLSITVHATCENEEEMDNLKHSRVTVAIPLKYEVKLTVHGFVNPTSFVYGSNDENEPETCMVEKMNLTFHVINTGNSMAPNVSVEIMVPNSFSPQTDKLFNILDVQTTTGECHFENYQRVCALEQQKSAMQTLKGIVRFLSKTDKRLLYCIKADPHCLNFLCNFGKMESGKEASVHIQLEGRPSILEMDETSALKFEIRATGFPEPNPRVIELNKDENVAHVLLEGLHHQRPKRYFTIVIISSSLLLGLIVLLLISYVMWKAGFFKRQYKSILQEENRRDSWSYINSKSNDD

Row | Structure (SMILES) | percent of DMSO control GFP [1] | GFP response vs DMSO [2] | percent response of DMSO control [3] | GFP response vs DMSO [4] | GFP response, % of DMSO [5] | double positive events [6] | vesicle binding response [6] | inhibition [7] | superoxide response (% of plate) [8] | aptamer binding inhibition [9] | response [10] | inhibition [11] | response [12] | binding (% of control) [13] | efflux inhibition (fraction of control) [14] | inhibition [15] | differentiation response [16]
1 | COc1cc(C2C(C(C)=O)=C(O)C(=O)N2c2ccc(C)cc2)ccc1O (centres undefined) | 100% (inactive) | 104% (inactive) | 100% (inactive) | 97.3% (inactive) | 97.5% (inactive) | 57.9% | 75.1% (inactive) | -16% (inactive) | 107% (inactive) | 3% (inactive) | -1.25% (inactive) | 51.5% (inactive) | -8.34% (inactive) | 95.1% (inactive) | -0.17 (inactive) | -2% (inactive) | 17.8% (inactive)
2 | COc1ccccc1/C=C/CN1CCN(Cc2ccc(F)cc2)C(CCO)C1 (centres undefined) | 101% (inactive) | 98.8% (inactive) | 98.2% (inactive) | 91.6% (inactive) | 98.5% (inactive) | 63.2% | 171% (inactive) | -3.18% (inactive) | 92.6% (inactive) | 1% (inactive) | 9.17% (inactive) | -20.3% (inactive) | 0.79% (inactive) | 107% (inactive) | -0.38 (inactive) | 8% (inactive) | -3.4% (inactive)
3 | CCCC(=O)O[C@]1(C(=O)CCl)[C@@H](C)C[C@H]2[C@@H]3CCC4=CC(=O)C=C[C@]4(C)[C@@]3(F)C(=O)C[C@@]21C | 93.7% (inactive) | 134% (inactive) | 111% (inactive) | 85.8% (inactive) | 87.3% (inactive) | 65.1% | 147% (inactive) | 1.61% (inactive) | 98.4% (inactive) | 3% (inactive) | -4.94% (inactive) | 11.3% (inactive) | -7.84% (inactive) | 94.1% (inactive) | 0.23 (inactive) | 8% (inactive) | 0% (inactive)
4 | CC(=O)N1CCN2C(=O)C1CCCC(=O)c1cc(C(C)C)ccc12 (centres undefined) | 99.5% (inactive) | 90.8% (inactive) | 103% (inactive) | 82.8% (inactive) | 91.2% (inactive) | 55.3% | 234% (inactive) | -4.52% (inactive) | 94.5% (inactive) | 6% (inactive) | 0.52% (inactive) | -5.05% (inactive) | 0.04% (inactive) | 103% (inactive) | -0.24 (inactive) | 9% (inactive) | 20% (inactive)
5 | Cc1cn([C@H]2C=C[C@@H](CO)O2)c(=O)[nH]c1=O | 101% (inactive) | 104% (inactive) | 94.2% (inactive) | 92% (inactive) | 93.5% (inactive) | 65.8% | 705% (inactive) | 16.1% (inactive) | 94.6% (inactive) | 3% (inactive) | -6.71% (inactive) | -12% (inactive) | 3.71% (inactive) | 101% (inactive) | 0.02 (inactive) | 3% (inactive) | 1.22% (inactive)
6 | COc1ccc(C(=O)CC2OC(=O)c3c2ccc(OC)c3OC)cc1 (centres undefined) | 106% (inactive) | 100% (inactive) | 106% (inactive) | 99.9% (inactive) | 104% (inactive) | 63% | 256% (inactive) | 4.73% (inactive) | 107% (inactive) | 2% (inactive) | -6.79% (inactive) | -3.63% (inactive) | -4.39% (inactive) | 95.8% (inactive) | -0.01 (inactive) | 8% (inactive) | -2.69% (inactive)
7 | O=C(NO)c1ccccc1O | 103% (inactive) | 107% (inactive) | 105% (inactive) | 94.8% (inactive) | 106% (inactive) | 63.6% | 158% (inactive) | 8.29% (inactive) | 95.5% (inactive) | 2% (inactive) | -0.56% (inactive) | 36.8% (inactive) | -8.07% (inactive) | 98.8% (inactive) | 0.03 (inactive) | 9% (inactive) | -13.3% (inactive)
